# Experimental data: paper PMC7862700, “An all-to-all approach to the identification of sequence-specific readers for epigenetic DNA modifications on cytosine”
# Assays:
# Experiment in all cases: DAPPL (digital affinity profiling via proximity ligation, sequencing); 10 mM Tris-HCl pH 7.5, 50 mM NaCl, 1 mM DTT, 4% glycerol, room temperature, 30 min; GST-TFs on glutathione beads, 16-mer random dsDNA library, 0.1% formaldehyde crosslink after washing; high values mean tight binding
# [1] = target: T1, FLI1 (Homo sapiens, UniProt Q01543 1-452); settings: protein: recombinant; tags: N-terminal GST; dsDNA, one strand shown
# T1 sequence: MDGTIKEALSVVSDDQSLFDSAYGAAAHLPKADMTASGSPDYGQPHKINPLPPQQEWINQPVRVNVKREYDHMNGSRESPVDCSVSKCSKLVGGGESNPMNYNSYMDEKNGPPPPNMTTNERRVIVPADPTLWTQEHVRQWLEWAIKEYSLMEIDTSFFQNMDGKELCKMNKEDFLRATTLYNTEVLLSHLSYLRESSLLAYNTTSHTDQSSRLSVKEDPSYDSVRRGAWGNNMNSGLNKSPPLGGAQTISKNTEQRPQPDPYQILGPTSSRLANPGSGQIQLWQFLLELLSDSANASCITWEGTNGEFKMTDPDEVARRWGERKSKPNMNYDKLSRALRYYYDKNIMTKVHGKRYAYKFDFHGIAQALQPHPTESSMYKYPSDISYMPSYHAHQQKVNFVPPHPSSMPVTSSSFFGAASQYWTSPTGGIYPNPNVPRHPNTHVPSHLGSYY
# Outline: (§1)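 After expression in yeast as GST fusions, human transcription factors were bound to glutathione beads, DNA-barcoded and mixed with a tag-only sample. The pools were incubated with 200 nmole of a 16-mer random double-stranded DNA library in Tris/NaCl/DTT/glycerol buffer (30 min, room temperature), washed and crosslinked with 0.1% formaldehyde. Proximity ligation with BsaI/T4 ligase ran for 1 h at 37 °C, before PCR amplification and sequencing on an Illumina NextSeq500. Binding signal is a hexamer's read frequency for a factor divided by its frequency for the tag-only sample.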
# [2] = target: T2, ELK1 (Homo sapiens, UniProt P19419 1-428); settings: protein: recombinant; tags: N-terminal GST; dsDNA, one strand shown
# T2 sequence: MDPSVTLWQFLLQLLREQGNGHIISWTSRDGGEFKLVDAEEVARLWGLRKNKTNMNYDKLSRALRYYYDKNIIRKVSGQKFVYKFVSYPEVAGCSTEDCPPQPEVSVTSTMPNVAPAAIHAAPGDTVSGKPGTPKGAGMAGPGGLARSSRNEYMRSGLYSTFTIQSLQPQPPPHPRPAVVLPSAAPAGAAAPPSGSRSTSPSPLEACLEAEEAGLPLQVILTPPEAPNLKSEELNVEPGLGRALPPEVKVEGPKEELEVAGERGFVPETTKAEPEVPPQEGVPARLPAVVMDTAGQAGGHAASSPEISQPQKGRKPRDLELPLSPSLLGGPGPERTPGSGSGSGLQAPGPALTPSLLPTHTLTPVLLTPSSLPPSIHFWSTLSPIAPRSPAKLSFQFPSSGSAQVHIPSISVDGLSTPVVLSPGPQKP
# Outline: as §1
# [3] = target: T3, GABPA (Homo sapiens, UniProt Q06546 1-454); settings: protein: recombinant; tags: N-terminal GST; dsDNA, one strand shown
# T3 sequence: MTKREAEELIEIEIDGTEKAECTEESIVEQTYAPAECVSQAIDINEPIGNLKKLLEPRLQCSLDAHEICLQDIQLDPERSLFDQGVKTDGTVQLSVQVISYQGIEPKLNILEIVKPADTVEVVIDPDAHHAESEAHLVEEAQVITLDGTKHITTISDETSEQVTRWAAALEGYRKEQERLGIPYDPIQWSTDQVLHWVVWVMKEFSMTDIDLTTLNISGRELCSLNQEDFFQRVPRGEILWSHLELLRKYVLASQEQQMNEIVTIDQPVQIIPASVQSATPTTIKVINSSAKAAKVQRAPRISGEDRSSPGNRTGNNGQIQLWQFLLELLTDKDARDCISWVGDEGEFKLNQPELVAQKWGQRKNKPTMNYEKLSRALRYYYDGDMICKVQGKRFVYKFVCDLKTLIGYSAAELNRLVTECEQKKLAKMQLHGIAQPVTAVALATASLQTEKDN
# Outline: as §1
# [4] = target: T4, ERG (Homo sapiens, UniProt P11308 1-479); settings: protein: recombinant; tags: N-terminal GST; dsDNA, one strand shown
# T4 sequence: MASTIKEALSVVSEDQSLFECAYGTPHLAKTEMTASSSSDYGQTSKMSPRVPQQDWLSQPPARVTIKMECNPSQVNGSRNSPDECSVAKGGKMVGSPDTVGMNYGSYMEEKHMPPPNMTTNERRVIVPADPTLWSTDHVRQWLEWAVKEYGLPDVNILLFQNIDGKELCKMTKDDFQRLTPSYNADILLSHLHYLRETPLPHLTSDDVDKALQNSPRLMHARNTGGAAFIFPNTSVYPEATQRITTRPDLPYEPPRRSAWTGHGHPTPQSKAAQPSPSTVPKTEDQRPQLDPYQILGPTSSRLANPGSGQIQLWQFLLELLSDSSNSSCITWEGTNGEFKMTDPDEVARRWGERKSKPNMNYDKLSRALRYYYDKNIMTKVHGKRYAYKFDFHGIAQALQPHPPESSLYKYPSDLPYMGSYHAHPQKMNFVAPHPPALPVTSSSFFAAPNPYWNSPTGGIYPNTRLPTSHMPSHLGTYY
# Outline: as §1
# [5] = target: ELF1 (Homo sapiens, UniProt P32519 1-619); settings: protein: recombinant; tags: N-terminal GST; dsDNA, one strand shown
# Sequence of ELF1 (P32519 whole entry): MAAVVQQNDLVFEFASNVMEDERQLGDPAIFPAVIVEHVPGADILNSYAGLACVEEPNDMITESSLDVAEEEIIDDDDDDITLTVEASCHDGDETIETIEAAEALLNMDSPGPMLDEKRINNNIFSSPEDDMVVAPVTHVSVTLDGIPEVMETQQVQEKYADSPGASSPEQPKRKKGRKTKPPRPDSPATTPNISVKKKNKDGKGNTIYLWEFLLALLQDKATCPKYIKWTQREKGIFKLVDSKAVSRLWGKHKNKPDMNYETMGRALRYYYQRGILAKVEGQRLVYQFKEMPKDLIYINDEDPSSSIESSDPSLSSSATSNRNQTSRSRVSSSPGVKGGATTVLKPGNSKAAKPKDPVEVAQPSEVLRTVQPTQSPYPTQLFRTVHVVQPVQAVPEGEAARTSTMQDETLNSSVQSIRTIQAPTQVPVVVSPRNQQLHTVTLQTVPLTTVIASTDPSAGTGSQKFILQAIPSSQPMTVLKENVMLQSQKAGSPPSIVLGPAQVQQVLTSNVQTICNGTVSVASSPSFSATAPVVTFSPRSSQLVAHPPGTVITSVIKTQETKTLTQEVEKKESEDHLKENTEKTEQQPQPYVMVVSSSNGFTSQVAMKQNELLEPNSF
# Outline: as §1
# [6] = target: T5, EHF (Homo sapiens, UniProt Q9NZC4 1-300); settings: protein: recombinant; tags: N-terminal GST; dsDNA, one strand shown
# T5 sequence: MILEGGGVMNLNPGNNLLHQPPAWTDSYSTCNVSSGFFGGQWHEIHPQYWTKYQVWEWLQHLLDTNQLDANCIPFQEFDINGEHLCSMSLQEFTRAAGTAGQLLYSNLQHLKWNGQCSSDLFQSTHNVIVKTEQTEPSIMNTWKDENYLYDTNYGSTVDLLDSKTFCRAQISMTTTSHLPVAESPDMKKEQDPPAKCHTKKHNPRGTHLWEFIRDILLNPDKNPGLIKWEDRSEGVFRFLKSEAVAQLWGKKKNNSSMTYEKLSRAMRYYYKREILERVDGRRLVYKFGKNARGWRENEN
# Outline: as §1
# [7] = target: SPI1 (Homo sapiens, UniProt P17947 1-270); settings: protein: recombinant; tags: N-terminal GST; dsDNA, one strand shown
# Outline: as §1
# [8] = target: SPIB (Homo sapiens, UniProt Q01892 1-262); settings: protein: recombinant; tags: N-terminal GST; dsDNA, one strand shown
# Sequence of SPIB (Q01892 whole entry): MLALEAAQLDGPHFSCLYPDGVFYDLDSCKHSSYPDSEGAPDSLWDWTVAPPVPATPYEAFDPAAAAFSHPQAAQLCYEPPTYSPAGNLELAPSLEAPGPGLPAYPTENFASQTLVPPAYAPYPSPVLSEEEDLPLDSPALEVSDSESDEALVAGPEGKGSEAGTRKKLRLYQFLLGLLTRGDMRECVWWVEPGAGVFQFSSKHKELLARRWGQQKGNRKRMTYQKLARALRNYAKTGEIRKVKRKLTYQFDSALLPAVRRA
# Outline: as §1
# [9] = target: T6, ELK3 (Homo sapiens, UniProt P41970 1-407); settings: protein: recombinant; tags: N-terminal GST; dsDNA, one strand shown
# T6 sequence: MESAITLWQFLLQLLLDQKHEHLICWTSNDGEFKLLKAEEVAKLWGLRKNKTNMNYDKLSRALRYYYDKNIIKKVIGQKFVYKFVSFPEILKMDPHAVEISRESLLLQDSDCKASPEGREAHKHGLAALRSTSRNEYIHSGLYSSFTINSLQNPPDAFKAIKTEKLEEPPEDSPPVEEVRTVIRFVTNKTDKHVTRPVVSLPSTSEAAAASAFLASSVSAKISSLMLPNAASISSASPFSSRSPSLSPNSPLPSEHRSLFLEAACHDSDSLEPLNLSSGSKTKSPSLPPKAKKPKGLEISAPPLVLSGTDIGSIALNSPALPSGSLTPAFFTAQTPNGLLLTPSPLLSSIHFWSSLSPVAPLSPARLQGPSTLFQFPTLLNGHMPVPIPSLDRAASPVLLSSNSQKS
# Outline: as §1
# [10] = target: T7, FEV (Homo sapiens, UniProt Q99581 1-238); settings: protein: recombinant; tags: N-terminal GST; dsDNA, one strand shown
# T7 sequence: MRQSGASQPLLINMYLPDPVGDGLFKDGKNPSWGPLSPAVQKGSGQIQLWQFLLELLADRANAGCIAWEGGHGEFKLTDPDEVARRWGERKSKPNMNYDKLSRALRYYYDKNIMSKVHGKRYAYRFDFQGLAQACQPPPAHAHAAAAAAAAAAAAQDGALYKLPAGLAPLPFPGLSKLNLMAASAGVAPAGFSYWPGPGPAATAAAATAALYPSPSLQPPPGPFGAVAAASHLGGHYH
# Outline: as §1
# [11] = target: ETV5 (Homo sapiens, UniProt P41161 1-510); settings: protein: recombinant; tags: N-terminal GST; dsDNA, one strand shown
# Sequence of ETV5 (P41161 whole entry): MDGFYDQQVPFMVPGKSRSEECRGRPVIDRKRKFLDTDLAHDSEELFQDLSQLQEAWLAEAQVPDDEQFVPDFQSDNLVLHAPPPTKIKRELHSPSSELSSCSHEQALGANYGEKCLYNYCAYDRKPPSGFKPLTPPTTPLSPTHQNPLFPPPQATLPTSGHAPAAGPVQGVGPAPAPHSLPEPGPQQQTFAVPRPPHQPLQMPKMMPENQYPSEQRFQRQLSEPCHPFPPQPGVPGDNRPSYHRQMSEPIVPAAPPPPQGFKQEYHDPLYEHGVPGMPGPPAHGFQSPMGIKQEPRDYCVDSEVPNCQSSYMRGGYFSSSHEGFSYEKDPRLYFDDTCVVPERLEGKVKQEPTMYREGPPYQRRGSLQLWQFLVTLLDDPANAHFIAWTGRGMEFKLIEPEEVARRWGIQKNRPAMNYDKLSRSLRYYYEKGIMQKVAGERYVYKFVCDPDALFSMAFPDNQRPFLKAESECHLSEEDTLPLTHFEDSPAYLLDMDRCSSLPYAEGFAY
# Outline: as §1
# [12] = target: HSF1 (Homo sapiens, UniProt Q00613 1-529); settings: protein: recombinant; tags: N-terminal GST; chain copies: 3; dsDNA, one strand shown
# Sequence of HSF1 (Q00613 whole entry): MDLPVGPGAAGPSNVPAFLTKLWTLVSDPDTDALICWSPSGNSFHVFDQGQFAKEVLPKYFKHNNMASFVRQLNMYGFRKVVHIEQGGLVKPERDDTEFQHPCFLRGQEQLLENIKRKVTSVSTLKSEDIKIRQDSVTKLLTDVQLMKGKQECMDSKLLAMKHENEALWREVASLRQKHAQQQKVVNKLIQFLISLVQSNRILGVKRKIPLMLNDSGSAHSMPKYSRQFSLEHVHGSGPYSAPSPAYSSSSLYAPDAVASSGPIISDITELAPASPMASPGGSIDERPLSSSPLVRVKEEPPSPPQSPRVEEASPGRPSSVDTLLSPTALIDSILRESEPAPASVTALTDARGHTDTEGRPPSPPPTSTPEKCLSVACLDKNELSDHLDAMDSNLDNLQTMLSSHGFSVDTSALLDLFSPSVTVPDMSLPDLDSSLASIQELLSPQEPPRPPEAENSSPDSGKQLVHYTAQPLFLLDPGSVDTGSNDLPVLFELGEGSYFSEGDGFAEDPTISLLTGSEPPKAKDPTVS
# Outline: as §1
# [13] = target: T8, SPIC (Homo sapiens, UniProt Q8N5J4 1-248); settings: protein: recombinant; tags: N-terminal GST; dsDNA, one strand shown
# T8 sequence: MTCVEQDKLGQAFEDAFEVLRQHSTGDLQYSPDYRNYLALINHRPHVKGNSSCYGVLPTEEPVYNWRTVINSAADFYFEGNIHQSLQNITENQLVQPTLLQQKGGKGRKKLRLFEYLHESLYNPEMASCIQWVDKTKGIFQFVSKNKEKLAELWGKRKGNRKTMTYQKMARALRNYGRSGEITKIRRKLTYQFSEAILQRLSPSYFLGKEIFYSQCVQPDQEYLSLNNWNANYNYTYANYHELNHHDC
# Outline: as §1
# [14] = target: ELF4 (Homo sapiens, UniProt Q99607 1-663); settings: protein: recombinant; tags: N-terminal GST; dsDNA, one strand shown
# Sequence of ELF4 (Q99607 whole entry): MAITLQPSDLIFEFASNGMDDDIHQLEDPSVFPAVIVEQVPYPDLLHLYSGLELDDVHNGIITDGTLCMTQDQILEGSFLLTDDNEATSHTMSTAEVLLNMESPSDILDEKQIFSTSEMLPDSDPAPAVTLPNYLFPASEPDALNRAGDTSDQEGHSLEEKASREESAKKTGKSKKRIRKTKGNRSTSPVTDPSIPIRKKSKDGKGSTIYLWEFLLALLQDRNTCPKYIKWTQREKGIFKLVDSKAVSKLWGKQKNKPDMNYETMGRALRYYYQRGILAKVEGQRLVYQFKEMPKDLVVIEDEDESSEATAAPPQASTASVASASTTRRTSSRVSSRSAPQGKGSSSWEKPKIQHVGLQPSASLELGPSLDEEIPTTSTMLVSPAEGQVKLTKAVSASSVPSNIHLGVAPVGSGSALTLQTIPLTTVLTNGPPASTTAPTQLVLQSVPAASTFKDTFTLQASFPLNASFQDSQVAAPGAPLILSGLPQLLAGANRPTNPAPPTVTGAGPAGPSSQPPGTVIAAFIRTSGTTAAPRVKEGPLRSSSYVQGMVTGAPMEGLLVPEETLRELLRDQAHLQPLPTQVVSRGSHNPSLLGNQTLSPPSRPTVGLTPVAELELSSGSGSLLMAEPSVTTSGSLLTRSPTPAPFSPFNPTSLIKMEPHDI
# Outline: as §1
# [15] = target: T9, ELK4 (Homo sapiens, UniProt P28324-2 1-405); settings: protein: recombinant; tags: N-terminal GST; dsDNA, one strand shown
# T9 sequence: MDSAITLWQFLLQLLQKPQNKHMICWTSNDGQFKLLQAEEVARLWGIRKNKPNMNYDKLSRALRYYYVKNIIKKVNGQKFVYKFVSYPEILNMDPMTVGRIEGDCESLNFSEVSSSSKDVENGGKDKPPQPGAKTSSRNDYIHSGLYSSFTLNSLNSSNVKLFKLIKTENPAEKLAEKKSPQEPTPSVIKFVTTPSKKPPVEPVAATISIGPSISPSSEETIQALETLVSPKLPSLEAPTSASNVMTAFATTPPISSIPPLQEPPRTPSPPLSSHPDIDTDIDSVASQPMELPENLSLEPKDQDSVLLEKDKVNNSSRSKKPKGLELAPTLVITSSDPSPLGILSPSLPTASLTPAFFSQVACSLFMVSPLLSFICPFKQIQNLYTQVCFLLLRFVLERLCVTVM
# Outline: as §1
# [16] = target: T10, ETV2 (Homo sapiens, UniProt O00321 1-342); settings: protein: recombinant; tags: N-terminal GST; dsDNA, one strand shown
# T10 sequence: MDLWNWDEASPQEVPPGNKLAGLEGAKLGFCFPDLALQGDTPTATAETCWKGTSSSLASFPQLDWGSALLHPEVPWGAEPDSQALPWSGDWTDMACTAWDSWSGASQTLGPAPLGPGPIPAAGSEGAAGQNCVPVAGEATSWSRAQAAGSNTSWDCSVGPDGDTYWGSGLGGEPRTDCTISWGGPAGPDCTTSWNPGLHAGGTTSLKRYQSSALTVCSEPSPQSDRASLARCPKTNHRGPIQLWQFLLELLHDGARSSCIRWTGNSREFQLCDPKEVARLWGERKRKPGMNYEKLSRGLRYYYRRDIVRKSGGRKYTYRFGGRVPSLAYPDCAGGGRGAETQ
# Outline: as §1
# [17] = target: T11, ELF3 (Homo sapiens, UniProt P78545 1-371); settings: protein: recombinant; tags: N-terminal GST; dsDNA, one strand shown
# T11 sequence: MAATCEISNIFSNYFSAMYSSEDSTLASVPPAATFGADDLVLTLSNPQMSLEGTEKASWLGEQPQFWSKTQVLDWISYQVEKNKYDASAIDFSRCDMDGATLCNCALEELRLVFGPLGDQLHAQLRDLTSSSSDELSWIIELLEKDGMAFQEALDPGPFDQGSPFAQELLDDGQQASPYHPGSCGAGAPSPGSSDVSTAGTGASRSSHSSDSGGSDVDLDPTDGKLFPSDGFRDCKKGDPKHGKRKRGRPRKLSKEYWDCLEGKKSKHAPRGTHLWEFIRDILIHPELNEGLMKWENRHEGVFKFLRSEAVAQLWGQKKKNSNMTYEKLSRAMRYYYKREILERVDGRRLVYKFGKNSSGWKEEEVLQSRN
# Outline: as §1
# [18] = target: CRX (Homo sapiens, UniProt O43186 1-299); settings: protein: recombinant; tags: N-terminal GST; dsDNA, one strand shown
# Sequence of CRX (O43186 whole entry): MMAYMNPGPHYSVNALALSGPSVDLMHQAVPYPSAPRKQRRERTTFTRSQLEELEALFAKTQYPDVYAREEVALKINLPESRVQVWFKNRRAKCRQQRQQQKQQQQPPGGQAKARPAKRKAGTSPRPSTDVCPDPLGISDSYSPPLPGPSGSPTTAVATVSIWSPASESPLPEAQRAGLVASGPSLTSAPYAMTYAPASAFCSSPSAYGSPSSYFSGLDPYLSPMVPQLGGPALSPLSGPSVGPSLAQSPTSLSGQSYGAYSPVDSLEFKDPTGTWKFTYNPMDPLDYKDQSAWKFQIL
# Outline: as §1
# [19] = target: ETV1 (Homo sapiens, UniProt P50549 1-477); settings: protein: recombinant; tags: N-terminal GST; dsDNA, one strand shown
# Sequence of ETV1 (P50549 whole entry): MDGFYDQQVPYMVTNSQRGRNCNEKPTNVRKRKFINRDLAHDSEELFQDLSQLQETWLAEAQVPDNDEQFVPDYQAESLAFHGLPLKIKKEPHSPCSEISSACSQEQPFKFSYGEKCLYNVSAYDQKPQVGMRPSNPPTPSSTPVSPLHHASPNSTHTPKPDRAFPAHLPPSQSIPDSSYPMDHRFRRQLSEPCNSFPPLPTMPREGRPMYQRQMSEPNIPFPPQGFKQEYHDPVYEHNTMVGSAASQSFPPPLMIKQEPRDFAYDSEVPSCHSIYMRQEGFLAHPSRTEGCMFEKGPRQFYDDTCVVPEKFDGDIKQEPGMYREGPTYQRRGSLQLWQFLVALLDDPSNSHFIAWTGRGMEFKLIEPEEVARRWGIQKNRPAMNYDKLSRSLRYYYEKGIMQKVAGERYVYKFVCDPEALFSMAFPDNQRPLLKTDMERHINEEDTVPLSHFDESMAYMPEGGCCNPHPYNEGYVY
# Outline: as §1
sequence,measurement,setting,value
ATACTC,binding signal,[1],"1.29 fold enrichment (6-mer frequency, TF over GST control)"
same,binding signal,[2],"1.32 fold enrichment (6-mer frequency, TF over GST control)"
same,binding signal,[3],"1.48 fold enrichment (6-mer frequency, TF over GST control)"
same,binding signal,[4],"1.3 fold enrichment (6-mer frequency, TF over GST control)"
same,binding signal,[5],"1.38 fold enrichment (6-mer frequency, TF over GST control)"
same,binding signal,[6],"1.33 fold enrichment (6-mer frequency, TF over GST control)"
same,binding signal,[7],"1.26 fold enrichment (6-mer frequency, TF over GST control)"
same,binding signal,[8],"1.32 fold enrichment (6-mer frequency, TF over GST control)"
same,binding signal,[9],"1.3 fold enrichment (6-mer frequency, TF over GST control)"
same,binding signal,[10],"1.27 fold enrichment (6-mer frequency, TF over GST control)"
same,binding signal,[11],"1.22 fold enrichment (6-mer frequency, TF over GST control)"
same,binding signal,[12],"1.41 fold enrichment (6-mer frequency, TF over GST control)"
same,binding signal,[13],"1.42 fold enrichment (6-mer frequency, TF over GST control)"
same,binding signal,[14],"1.25 fold enrichment (6-mer frequency, TF over GST control)"
same,binding signal,[15],"1.23 fold enrichment (6-mer frequency, TF over GST control)"
same,binding signal,[16],"1.3 fold enrichment (6-mer frequency, TF over GST control)"
same,binding signal,[17],"1.23 fold enrichment (6-mer frequency, TF over GST control)"
same,binding signal,[18],"1.37 fold enrichment (6-mer frequency, TF over GST control)"
same,binding signal,[19],"1.28 fold enrichment (6-mer frequency, TF over GST control)"
